A selection: hits, their analogues and other compounds. The true share with any hit is near 2.3%.
PLCg1 inh: PLC-gamma1 (human) inhibition, primary screen; P19174; purified PLC-gamma1, fluorogenic substrate, fluorescence; inhibition, % at 12.2 µM; 370,000 tested, 0.84% active; in the data active means inhibition above about 9.5%
MBD2 inh: MBD2-methylated oligo binding inhibition | TR-FRET, MBD2 binding to methylated oligonucleotide | 370,000 tested, 0.31% active | Q9UBB5 | inhibition, % at 4.4 µM; in the data active means inhibition above about 13%
LEDGF integ inh: blocks HIV-1 LEDGF/p75-dependent DNA integration; inhibition, % at 3.7 µM; 370,000 tested, 0.64% active; TR-FRET IN-LEDGF/p75 DNA integration, Eu/Cy5;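 active means inhibition above the screen-wide mean plus 3 SD, cut at about 13% in these data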;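 further: signal is the Cy5 over europium emission ratio at 671 and 618 nm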
PLC-beta3 inh: PLC-beta3 (human) inhibition, primary screen. Q01970. Purified PLC-beta3, fluorogenic substrate, fluorescence. inhibition, % at 12.2 µM. 370,000 tested, 0.18% active. AID 720704; in the data active means inhibition above about 11%
UHRF1 binding: blocks human UHRF1 binding to methylated DNA; inhibition, % at 4.4 µM; Q96T88; 370,000 tested, 0.75% active; UHRF1 binding to methylated oligo, TR-FRET; in the data active means inhibition above about 21%;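 further: UHRF1 SRA domain binding a hemimethylated CpG hairpin DNA probe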
Each line names hits and unclear results; the compound was inactive in the other large screens.

CCOc1cc(N2CCOCC2)c(OCC)cc1NC(=O)CSc1ncccn1	none
Nc1[nH]c2cc(Cl)ccc2c1C(=O)N1CCOCC1	none
CC(=O)NC(Cc1ccc(F)cc1)C(=O)NC1CCN(C(=O)Nc2ccc(F)cc2)CC1 (configuration not stated)	none
C#CC1(O)C2C=C(OC)C(=O)C1C(c1ccccc1)C2C (configuration not stated)	none
Cc1nc2ccc(S(=O)(=O)NCC(=O)NCc3ccccc3C)cc2s1	none
O=C(CCS(=O)(=O)c1ccc(F)cc1)Nc1nc(-c2ccccn2)cs1	UHRF1 binding 21
O=C(CSc1nnc(-c2ccccc2)n1-c1ccccc1)Nc1cccc2ccccc12	none
CC(COc1ccc(C(F)(F)F)cc1)CN1CCC(C(O)(c2ccccc2)c2ccccc2)CC1 (configuration not stated)	none
COc1ccc(CN2C/C(=C/c3ccc(C)cc3)N3C(=O)C[C@@H](c4ccccc4)N=C23)c(OC)c1	none
Cc1ccc(OCCCn2c(CO)nc3ccccc32)cc1	none
Cc1nc2ccc(NC(=O)c3ccc(S(=O)(=O)N(C)c4ccccc4)cc3)cc2s1	UHRF1 binding 26
Nc1nonc1OCCOCCOCCOc1nonc1N	none
CCOC(=O)[C@@]12CCC3=C1N(CCC3)C(=O)[C@H](CC(=O)N1CCN(C(=O)C3CC3)CC1)C2	none
COc1ccc(C)cc1S(=O)(=O)N(CC(=O)N1CCCC1)c1ccc(C)cc1	none
O=C(c1ccc(C#CC2(O)CCCCC2)cc1)N1CCN(Cc2ccccc2)CC1	none
CC(C)(C)OC(=O)n1cc(-c2ccccc2)c2c(-c3ccccc3)c(O)ccc21	none
COc1ccc(NS(=O)(=O)c2cc(NC(=O)c3ccc(=O)[nH]n3)ccc2N2CCOCC2)cc1	UHRF1 binding 29
CN(C)c1ccc(C(=O)NC2(N3CCC3=O)CCCC2)cc1	UHRF1 binding 31
O=[N+]([O-])c1ccccc1S(=O)(=O)N1CCSCC1	UHRF1 binding 66.0
S=C(NCc1ccccc1)NC1CCSc2ccccc21 (configuration not stated)	UHRF1 binding 23.8
C[C@H](O)[C@@H]1CN2CCc3ccc(N4CCOCC4)cc3[C@@H]2C[C@@H]1N(C)C(=O)c1ccccc1F	none
CN1C(=O)C2(NCCc3c2[nH]c2ccccc32)c2ccccc21 (configuration not stated)	none
CN(Cc1cccc(F)c1)C(=O)C1CC(=O)N(c2ccc3c(c2)OCCO3)C1 (configuration not stated)	UHRF1 binding 60.1
CCCCNC(=O)C[C@H]1C[C@@]2(C(=O)OC)C(=C[C@H](C(C)C)O[C@@H]2C2CC2)N(Cc2ccccc2)C1=O	UHRF1 binding 24
COc1ccc(-c2nnc(-c3cc4ccccc4oc3=O)o2)cc1	none
Cc1ccc(NC(=O)N/C=C/c2ccco2)cc1	LEDGF integ inh 14.4
O=C(OC12CCCN(C1)/C(=C/c1cccc(Cl)c1)C2)c1ccc(F)cc1 (configuration not stated)	none
CCn1c2ccccc2c2cc(C=Nn3c(-c4ccccn4)n[nH]c3=S)ccc21	none
COCCN1CC(CNC(=O)c2cc(COc3ccc(C)c(C)c3)on2)CC1=O (configuration not stated)	UHRF1 binding 20.9
O=S(=O)(Nc1ccc(Br)cc1)N1CCOCC1	none
C[C@@]12C(=O)N(CC3CC3)CC(=O)N1[C@H](C1CC1)[C@@H]1C(=O)N(c3ccccc3)C(=O)[C@@H]12	UHRF1 binding 39
O=C(CN1CCN(c2nc(-c3ccccc3)cs2)CC1)Nc1ccc(Cl)cc1	none
CCCN1CCc2c(sc(NC(=S)NC(=O)c3ccccc3)c2C#N)C1	MBD2 inh 15
C=C1C2(C(=O)NCc3ccco3)CCC(C2)C1(C)C (configuration not stated)	UHRF1 binding 22
O=C(CN1C(=O)CC(c2ccccc2)S(=O)(=O)c2ccccc21)N1CCCCC1 (configuration not stated)	UHRF1 binding 24
COc1ccc(NC2CCCN(C(=O)c3ccc(CSC)o3)C2)cc1OC (configuration not stated)	none
Cc1cccc(C(=O)Nc2nc3ncccn3c2-c2ccc(F)cc2)c1	none
N#Cc1cccc(NC(=O)OC2CC3CC2[C@H]2CCCCN2C3)c1 (some centres not stated)	none
C[C@@H]1CN([C@H](C)CO)S(=O)(=O)c2ccc(Br)cc2O[C@H]1CN(C)C(=O)C1CC1	UHRF1 binding 20.7
COc1ccc(CCCNC(=O)C2CCC(=O)N(Cc3ccc(Cl)cc3)C2)cc1 (configuration not stated)	UHRF1 binding 25.6

Source: PubChem BioAssay (The Scripps Research Institute Molecular Screening Center)
